Reference: PubChem BioAssay (NCI)
Several values for one entry are separate records, joined by “and”; a condition that tells them apart may be missing. Identical values can stand only once. The panel holds about 83,000 compounds, 20% with a hit somewhere; the sample as a whole holds those more often.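 Plates (96-well) were seeded with cells, treated with compound at one concentration, and incubated for 48 hours before percent growth was determined.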 A number with no mark means an inactive call. Activity calls are given as the source filed them. Rule for the calls: active = growth percent below 10; inactive = the rest.

System: MDA-MB-468 breast
Assay: NCI-60 one-dose screen, 48 h (100 = growth as untreated, 0 = no growth, -100 = all killed)
Conditions: 10 µM unless noted

Structure (SMILES)	growth
O=C(Nc1cccnc1Nc1ccc(F)cc1)c1cn(Cc2cccc(Oc3ccccc3)c2)nn1	63.5%
O=C(c1ccncc1)N1N=C(c2ccc(Cl)cc2)CC1c1c[nH]c2ccccc12 (configuration not stated)	102%
CCCCCCNC(=O)Oc1ccc(/C(=C(/C)c2ccc(Cl)cc2)c2ccc(OCCN3CCCCCC3)cc2)cc1	35.9%
C[C@@H]1CCC[C@H]1CC(N)C(=O)O (some centres not stated)	92.8%
O=C(CCNC(=O)c1nc(-c2ccccc2)n(-c2ccc(Cl)cc2)n1)NO	107%
CCCCCCN1C=C/C(=C\C(=O)n2ccc3ccccc32)c2ccccc21	-12% (active)
ClCc1cccc2c(CCl)cccc12	-18.3% (active)
Cc1cc(NC(=O)c2ccc(C)c(Nc3nccc(-c4cccnc4)n3)c2)cc(-n2cnc(C)c2)c1	-18.1% (active)
COc1ccc(-c2nn(-c3cccc(Cl)c3)cc2/C=C2\C(=N)N(c3ccccc3)N=C2N)cc1	57.6%
CC(N)C(Cc1ccc(Cl)cc1)c1ccc(Cl)cc1 (configuration not stated)	41.6%
Cc1c(O)c(O)cc2c3c(oc12)CC(c1ccc2c(c1)OCO2)CC3=O (configuration not stated)	93.2%
O=C(O)CCCCCN1C(=O)/C(=C/c2ccc(O)c(O)c2)SC1=S	103%
N#Cc1c(N2CCOCC2)nc2sc3cc(Cl)ccc3n2c1=N	15.8%
CC(C)c1ccc(-c2cnc3nonc3n2)cc1	21%
CCOC(=O)C1=CC(=O)CC(C)(C)O1	117% and 108%
COc1ccc(-c2ccc(-c3ccc(C(=N)N)nc3)s2)cc1	-69.9% (active)
CC(=O)Oc1c(C)c(C)c2c(c1C)CCC(C)(CC(=O)OCCCCCCCCCCC[P+](c1ccccc1)(c1ccccc1)c1ccccc1)O2 (configuration not stated)	-55.7% (active)
CCC(C)(C)c1cc(O)c(C(C)(C)CC)cc1O	-2.33% (active)
Cc1cccc(Cc2cnc(NC(=O)/C=C/c3ccco3)s2)c1	31.2%

Structure (SMILES)	growth
C1CCC(N2CN3c4nonc4N4CN(C5CCCCC5)CN5c6nonc6N(C2)C3C45)CC1 (configuration not stated)	99.5%
CCCCCCC/C=C/[C@H]1O[C@]23C(=O)C[C@@]4(C[C@@H](OC5OC(CO)C(O)C(O)C5O)C[C@@H]4[C@H]2C=C1C)OC3=O (some centres not stated)	25.7%
COc1ccc(C(=O)/C=C/c2ccc(Cl)cc2)cc1S(=O)(=O)Nc1c(N)nc(SC)[nH]c1=O	47.3%
COc1cccc(/C=C\C(=O)c2ccccc2)c1	69.4%
Cn1cc(-c2noc(C(=O)c3cn(C)c4ncc(Br)cc34)n2)c2ccccc21	111%
COC(=O)[C@]12CC[C@@H](C)[C@H](C)[C@@H]1C1=CC[C@@H]3[C@@]4(C)C[C@@H](OC(=O)c5ccco5)[C@H](O)[C@@](C)(CO)[C@@H]4[C@H](O)C[C@@]3(C)[C@]1(C)CC2	-89.1% (active)
O=C1c2c(O)cc(O)cc2O[C@@H](c2ccc(O)cc2)[C@@H]1c1c(O)cc(O)c2c(=O)cc(-c3ccc(O)c(O)c3)oc12	113%
Cc1cc(O)cc(O)c1N=NC1=NCCS1	109%
Oc1c(I)cc(I)cc1CN(Cc1ccccn1)Cc1ccccn1	8.74% (active)
O=C1c2ccccc2-c2nccc3cc(Cl)nc1c23	-87.2% (active)
CN(C)CC(=O)Nc1ccc(Cn2nnc3c2C(=O)c2nnn(Cc4ccc(NC(=O)CN(C)C)cc4)c2C3=O)cc1	-79% (active)
CCN1CCN(CCNc2nccc(-c3c(-c4ccc(F)c(OC)c4)nc4sccn34)n2)S1(=O)=O	80.1%
CC(C)C1=C(O)C2=C(C(=O)C1=O)[C@@]1(C)CCCC(C)(C)[C@@H]1CC2	73.1%
C[C@]12CCc3nc(Nc4cccc(O)c4)sc3C1=CC[C@@H]1[C@@H]2CC[C@]2(C)/C(=N\NC(N)=S)CC[C@@H]12	-32.7% (active)
Cc1cc(-c2ccc(N(C)C)cc2)c2sc(=O)[nH]c2n1	80%
C(=C(\C1=NCCN1)n1cnc2ccccc21)/c1cccc2ccccc12	80.6%
CSc1nc2c(c(=O)[nH]1)C1(C(=O)Nc3ccccc31)c1c(nc(SC)[nH]c1=O)N2	93.1%
O=C(O)CCCN1C(=O)/C(=C/c2cn(-c3ccccc3)nc2-c2ccc([N+](=O)[O-])cc2)SC1=S	73.5%
